Screening data (PubChem BioAssay)
Shown are actives, neighbours in structure and some others; about 2.3% of the full set was active somewhere.
M1 antag = blocks human M1 muscarinic receptor; P11229; CHO-K1 hM1, Fluo-8 calcium fluorescence, ACh EC80 antagonist; inhibition, % at 3 µM; actives 1.3% (n = 360,000); AID 588852;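 active = percent inhibition above its own plate's cutoff, namely the mean of that plate's compound wells plus 3 SD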;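 also: peak over basal fluorescence ratio during 140 s after agonist addition; 0% = ACh EC80 plus DMSO and 100% = DMSO alone without agonist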
Target sequence (P11229 whole entry, looked up): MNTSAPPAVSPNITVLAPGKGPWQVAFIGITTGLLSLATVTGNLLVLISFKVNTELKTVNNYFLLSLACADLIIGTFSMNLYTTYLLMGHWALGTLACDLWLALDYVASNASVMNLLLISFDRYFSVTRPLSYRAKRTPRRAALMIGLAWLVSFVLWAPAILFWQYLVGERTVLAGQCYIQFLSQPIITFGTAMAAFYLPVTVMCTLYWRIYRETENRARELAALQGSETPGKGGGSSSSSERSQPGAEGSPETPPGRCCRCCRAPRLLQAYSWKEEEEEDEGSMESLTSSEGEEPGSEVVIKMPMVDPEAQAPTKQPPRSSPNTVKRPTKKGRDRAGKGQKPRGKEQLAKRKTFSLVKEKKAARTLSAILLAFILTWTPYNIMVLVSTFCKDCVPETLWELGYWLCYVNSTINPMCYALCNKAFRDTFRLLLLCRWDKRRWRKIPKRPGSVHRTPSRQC
M1 PAM = human CHRM1 positive allosteric modulation; P11229; CHO-K1 hM1, Fluo-8 calcium fluorescence, ACh EC20; 0% = ACh EC20, 100% = maximal ACh; activation, % at 3 µM; actives 0.088% (n = 360,000); AID 588819; in the data active = activation above about 19%, passing the limit was not always enough
CHRM1 agonist = human M1 muscarinic receptor agonism. P11229. CHO-K1 hM1, Fluo-8 calcium fluorescence, agonist mode; 0% DMSO, 100% acetylcholine EC100. activation, % at 3 µM. actives 0.33% (n = 360,000);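 active = activation above the run's mean compound activation plus 3 SD, cut at about 16% in these data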;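 also: peak over basal fluorescence ratio within a 140 s kinetic read after compound addition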
CHO-K1 Ca antag = counter-screen for M1 antagonists: effect in parental CHO-K1 cells; AID 602250; actives 0.6% (n = 360,000); inhibition, % at 3 µM; ATP-induced calcium, Fluo-8 fluorescence;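 active = inhibition above a per-plate cutoff, the plate's mean sample inhibition plus 3 SD, cut at about 24% in these data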;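 also: 0% = DMSO plus EC80 ATP and 100% = DMSO alone without ATP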
M1 PAM parental = counter-screen for M1 PAMs: effect in parental CHO-K1 cells; ATP EC20, Fluo-8 calcium fluorescence; 0% at ATP EC20, 100% at ATP max; activation, % at 3 µM; actives 0.02% (n = 360,000); AID 602247;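 active = activation above the run cutoff, the mean activation of all test compounds plus 3 SD, cut at about 40% in these data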;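 also: peak over basal fluorescence ratio in a 140 s read after ATP addition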
M1 ag parental = M1 agonist counterscreen hit in parental CHO-K1 cells. Fluo-8 calcium fluorescence; scaled to maximal ATP response, vehicle zero. activation, % at 3 µM. actives 0.48% (n = 360,000); in the data active = activation above about 15%;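 also: untransfected CHO-K1 host cells lacking M1 receptor as counterscreen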
* marks the source's active call; other numbers are inactive results.

SMILES	M1 antag	M1 PAM	CHRM1 agonist	CHO-K1 Ca antag	M1 PAM parental	M1 ag parental
O=C(NCc1cccnc1)C(=O)NCC1OCCCN1S(=O)(=O)c1ccc(F)cc1 (centres undefined)	6	-1	-4	-6	-2	0
CN1CCC(Oc2ccccc2Sc2ccc(C(F)(F)F)cc2)CC1	64*	-24	-10	-5	14	1
CCC(=O)NCCc1nc2cc(NC(=O)Nc3ccccc3)ccc2n1C	-8	3	-2	-10	8	1
CCSc1nsc(NC(=O)Nc2cccc(OC)c2)n1	27*	-14	4	13	5	17*
O=C(Nc1ccccc1)Nc1nc(-c2ccccc2)cs1	23	-11	10	23	-7	9
O=C(/C=C/c1cn(-c2ccccc2)nc1-c1ccccc1)Nc1ccc(C(=O)O)cc1	98*	-21	-5	-3	2	0
COc1cc2c(cc1OC)CN(C(=O)Nc1ccccc1Cl)CC2	-17	11	2	4	1	2
Cc1cc(C(=O)N/N=C2\CC(=O)CC(C)(C)C2)c2ccccc2n1	5	1	-7	26*	-8	0
CCOc1ccc(NC(=S)Nc2ccccc2C2CC2)cc1	10	-9	-6	26*	-15	0
Cc1ccccc1N1CCN(CCCN2C(=O)CC(=C(c3ccccc3)c3ccccc3)C2=O)CC1	95*	-20	-5	-14	18	0
COc1cc(SC)ccc1C(=O)NCCc1c[nH]c2ccccc12	-4	1	-2	0	11	3
CCCCn1nnnc1C(c1cc2ccccc2o1)N1CCN(C/C=C/c2ccccc2)CC1 (centres undefined)	56*	-25	-5	-8	4	1
CC#CC(=O)N1CCC(n2nccc2NC(=O)CCc2ccccc2)CC1	-7	6	-5	-3	-7	0
COc1ccc(S(N)(=O)=O)cc1C(=O)OCCCOC(=O)c1cc(S(N)(=O)=O)ccc1OC	-11	10	-2	-7	15	0
COc1ccc(Nc2nnc(Cc3ccncc3)c3ccccc23)c(OC)c1	4	3	51*	-15	2	0
CC(C)Cn1c(SCC(=O)Nc2ccc3[nH]c(=O)[nH]c3c2)nc2ccccc2c1=O	-17	16	-4	9	2	0
Cc1nc2c(OCc3ccc(Cl)cc3Cl)cccn2c1N(C)Cc1cccs1	16	-13	-6	-4	6	1
CCOC(=O)c1ccc(Nc2nc(C)nc3c2nnn3Cc2ccccc2)cc1	-6	5	-5	6	10	0
CCOC(=O)c1sc(=S)n(-c2cccc(C(F)(F)F)c2)c1SC	-11	2	-6	-4	16	0
Cc1ccc(CNC(=O)[C@H](Cc2ccccc2)NC(=O)C2CCNCC2)cc1	-15	9	-2	31*	17	1
CCN(CC)CCC#CC(O)(c1ccccc1)c1ccccc1	99*	-27	-11	-8	23	7
CCc1nc2ccc(C(=O)N3CCNC(=O)C3)cn2c1N(C)CCC(C)C	0	0	-9	0	14	1
CCCCN(C)CCCNC(=O)c1ccc2c(c1)N(CC)C(=O)c1ccccc1S2=O (centres undefined)	47*	-24	-10	-8	-9	0
CN1CCN(C2Cc3ccc(F)cc3Sc3cc(F)c(Cl)cc32)CC1 (centres undefined)	29	-14	-6	6	-4	1
Cc1ccccc1-n1ncc2c1CC(C)(C)CC2NC(=O)C1=CC(=O)CC(C)(C)O1 (centres undefined)	3	-4	-5	-6	-4	0
SMILES	M1 antag	M1 PAM	CHRM1 agonist	CHO-K1 Ca antag	M1 PAM parental	M1 ag parental
Cn1ccc2c(-c3cccc4ccccc34)cc3c(c21)C1CCC3C1 (centres undefined)	1	17	10	38*	-9	0
Cc1cc(/C=C(\C#N)C(=O)Nc2ccc(F)cc2)c(C)n1-c1ccc(N2CCOCC2)c([N+](=O)[O-])c1	-8	10	-2	-8	16	1
COc1ccc(OC)c(NC(=O)c2cnc3n(c2=O)CCS3)c1	-4	3	-3	26*	-15	0
COc1ccc(CN2CCCC(C(=O)c3ccc4c(c3)OCO4)C2)c(F)c1 (centres undefined)	93*	-23	-3	-16	4	4
CSc1ncccc1C(=O)N1CCN(S(=O)(=O)c2ccc(F)cc2)CC1	-3	1	-2	1	-8	2
COc1ccc(CS(=O)(=O)c2ncn[nH]2)cc1	-2	-1	-5	-7	14	2
CCOC(=O)C1CCCN(C(=O)Cc2c(C(=O)O)[nH]c3ccccc23)C1 (centres undefined)	64*	-29	73*	-9	24	3
N#Cc1c(NC(=O)CSc2nc(N)cc(=O)[nH]2)sc2c1CCCCCC2	7	-2	0	8	-4	4
Cc1cc(OCC(=O)Nc2ccc(N3CCN(C(=O)c4ccco4)CC3)cc2)cc(C)c1Cl	5	-7	-1	-9	6	2
Cc1cccc(N(CC(=O)NC2CCCC2)C(=O)CNC(=O)c2ccco2)c1C	-1	2	-2	-10	7	0
CC(C)C(=O)N1CCN(c2ccccc2NC(=O)c2ccc(C#N)cc2F)CC1	9	4	-6	-2	5	22*
CC1CCN(CC(=O)N2c3ccccc3CCc3ccccc32)CC1	72*	-27	-7	-7	-7	0
CCCN1CCN(C(=O)CCS(=O)(=O)c2cc3c(cc2Cl)NC(=O)CO3)CC1	13	-10	-4	26*	-11	0
CCCCn1c(N)c(N(CCOC)C(=O)CSCc2ccc(C)cc2)c(=O)[nH]c1=O	-6	4	-3	-8	18	1
COc1cccc(C(NC(C)=O)c2nc(-c3ccc(F)c(Cl)c3)cs2)c1 (centres undefined)	-11	5	-1	5	0	1
COc1ccc(/C=N/NC(=O)/C(=C/c2ccccc2)CCO)cc1	2	29*	-5	-3	-4	0
CN1CCC(=C2c3ccccc3C(O)c3ccccc32)CC1 (centres undefined)	100*	-35	-11	-10	9	0
Cc1cc(-n2c(C)cc(C(=O)CSc3ncnc4ccccc34)c2C)no1	28*	-7	2	19	8	3
CCCC(=O)N1CCCC(c2cc(C(=O)Nc3ccccc3)no2)C1 (centres undefined)	-9	2	-8	24*	-15	0
